The text below walks through data of ChEMBL document CHEMBL4513216, “Probing the Open Global Health Chemical Diversity Library for Multistage-Active Starting Points for Next-Generation Antimalarials” (ACS Infect Dis, 2020).

Molecules are shown by their SMILES. The whole screen tested about 68,000 compounds, of which about 2,700 (4%) showed an effect of 50% or more. What follows is part of a selection rich in strong results, with near analogues and random picks from the rest.

The test system of the experiment is Plasmodium berghei. Put plainly: Screen against P. berghei liver stage (PbLuc), transformed with Luciferase, at 2uM. Format: functional, HepG2. The conditions noted are these: tested at 2 uM.
As to `c1cncc(CN2CCn3cc(Cn4cccn4)nc3C2)c1`, the INHIBITION was 15.39%. In the case of `O=C(c1ccccc1)N1CCOC2(CCN(Cc3cccs3)CC2)C1` it was 20.51%.

Regarding `CNC(=O)C1CN(c2ccnc(C)n2)CCN1Cc1ccccc1` (stereo not drawn), the INHIBITION is -10.89%.

In the case of `O=C(C1CCOCC1)N1CCc2ncnc(-c3ccc(F)cc3)c2CC1`, the INHIBITION came out at -7.01%. Under `CN(C)C(=O)[C@H]1CCS(=O)(=O)[C@@H]2CN(c3ncc(F)cn3)C[C@H]12` stands 32.26%; under `COCCn1cc2c(n1)C(CNCc1ccsc1)OCC2` (stereo not drawn), 30.19%; under `Cc1nc(NCc2noc(C3CCCO3)n2)c2ccsc2n1` (stereo not drawn), 59.01%. Under `Cc1c(C(C)NCC2CCCC2)cnn1-c1ccc(F)cc1F` (stereo not drawn) stands 10.05%; under `CS(=O)(=O)N1CCC(NC(=O)COc2ccc(Cl)c(Cl)c2)CC1`, -34.45%. For the molecule `Cc1n[nH]c(C)c1-c1nccnc1CC1CCCN(C)C1` (stereo not drawn), the INHIBITION is 31.98%.

As for `CS(=O)(=O)NC[C@]12COC[C@H]1CN(Cc1ccc3c(c1)OCO3)C2`, the INHIBITION amounted to -6.8%. Under `CCOCc1nnc(NCc2cccc(C)c2)o1` stands 55.39%; under `NC(=O)C(Cc1ccccc1)NS(=O)(=O)Cc1ccccc1Cl` (stereo not drawn), -7.47%; under `CCn1c(=NC(=O)CSCC(=O)Nc2nccs2)sc2ccccc21`, -35.96%. Under `O=C(Cc1ccccc1F)N1C[C@@H]2COC[C@]2(COc2cccnc2)C1` stands -2.44%.

Turning to `CCc1nc(CNC(C)(CO)C2CCCCC2)no1` (stereo not drawn), the INHIBITION was 17.89%. In the case of `CC(=O)N1CCC(C(=O)NCc2ncc(-c3ccccc3)o2)CC1` it was 45.67%.

Take `COc1c(CNCc2ccnc(N(C)C)c2)c(C(C)C)nn1C`: the INHIBITION is listed as 18.85%. Regarding `CNC(=O)c1cccc(CNC(C)c2ccc(F)cc2N(C)C)c1` (stereo not drawn), the INHIBITION worked out at 55.25%. Consider `COC[C@]1(O)CCN(c2cc(N3CCOCC3)ncn2)CC1(C)C`, for which the INHIBITION is recorded as -18.81%. Turning to `O=C(CCN1CCCCC1)N1CCC(Cc2ccc(CO)cc2)C1` (stereo not drawn), the INHIBITION is 50.61%.

Regarding `O=C(CC1COCCN1)N1CCC(N2CCc3ccccc3C2)CC1` (stereo not drawn), the INHIBITION came to -3.38%. Under `NCCO[C@H]1C[C@@H](O)C12CCN(C1Cc3ccccc3C1)CC2` stands -17.86%.

As for `COc1ccc(-c2cc3nc([C@H](C)NC(=O)C4CC4)nn3cn2)cc1`, the INHIBITION is 20.72%. In the case of `CNc1cc(C2CCCN2C(=O)CCc2cnn(C)c2C)ccn1` (stereo not drawn), the INHIBITION is listed as 73.23%.

`CCCNC(=O)[C@@H]1CCCN1[C@@H](C(=O)NC)C1CC1`: the INHIBITION was determined as 40.28%. Take `O=C1NC2(CCN(C(=O)N3CCOCC3)CC2)CC1c1cccnc1` (stereo not drawn): the INHIBITION is 78.29%. In the case of `CCC(CC)c1cc(CNC(=O)N2CCC[C@@H]2CO)on1` it was -1.89%. As for `CC(NCc1cccc(COC2CCCC2)c1)c1cnn(C)c1` (stereo not drawn), the INHIBITION was determined as 12.83%. In the case of `COc1cc(N2C[C@@H]3COC[C@]3(C(=O)NCc3ccccn3)C2)ncn1` it was -23.31%. On to `Cc1cccc(CN2CC[C@@H]3[C@@H]2CCN3Cc2cccs2)n1`, for which the INHIBITION was -18.6%. Consider `Cc1cc(-c2cnc(N3CCCC(C)C3)nc2-c2cccnc2C)on1` (stereo not drawn), for which the INHIBITION is reported as -39.75%. In the case of `CN1CCN(Cc2ccc(-c3ccc(-c4ccn[nH]4)cc3)nc2)CC1` it was -35.16%; in that of `CC(C)NS(=O)(=O)c1cc(C(=O)O)cc(-c2ccccc2C#N)c1`, -10.44%; in that of `CCC(CO)NCc1ccc(-c2ccccc2)o1` (stereo not drawn), 12.02%.

In the case of `CCNC(=O)[C@@H]1C[C@H](NC(=O)c2cc(=O)[nH]c3ccc(C)cc23)CN1C`, the INHIBITION is 24.44%. `O=C(NCC1CCOC1)c1cc(-c2ccc(Cl)cc2)n[nH]1` (stereo not drawn): the INHIBITION was found to be 61.07%. Take `CN(CC1CCCO1)C1CCN(CCc2ccccn2)CC1` (stereo not drawn): the INHIBITION was 14.82%. Turning to `CC(C)N1CCOCC2(CCCN(C(=O)c3cncn3C)C2)C1` (stereo not drawn), the INHIBITION was found to be 9.1%. In the case of `Cc1cc2c(cc1Cl)C=CC1(CCN(CC(=O)N3CCCC3)CC1)O2` it was -28%; in that of `c1ccc2[nH]c(C3CCN(Cc4nc(C5CC5)no4)CC3)cc2c1`, -3.99%; in that of `Cc1cccc(C(=O)NCc2ccccc2)n1`, 5.09%. In the case of `Cc1cc(F)ccc1C(=O)N1C[C@@H]2COC[C@]2(COCC2CC2)C1` it was 65.38%; in that of `O=C(NC1CCC1)[C@@H]1C[C@@H]2CCN(CCc3ccccc3)C[C@H]2O1`, -39.67%; in that of `O=C(CNC(=O)c1ccccc1F)NCc1ccccn1`, -20.05%. Under `CNC(=O)C1(C)CCCN1Cc1cnn(C)c1C` (stereo not drawn) stands 18.15%; under `COc1cc(CNC(C)c2cccc(Cl)c2)cc(OC)c1OC` (stereo not drawn), 27.88%. Turning to `CC(C)n1ccnc1CN1CCOC(CCc2ccccc2)C1` (stereo not drawn), the INHIBITION is reported as 50.32%. `CN(CCCOc1ccccc1Cl)C(=O)CN1CCNC1=O`: the INHIBITION was -9.33%. Take `CCc1nnc(NC(=O)c2c3c(nn2C2CCS(=O)(=O)C2)CCC3)s1` (stereo not drawn): the INHIBITION is on record as 58.53%. Under `Cc1cc(C)n(CCN2CCC(N(C)Cc3noc(C4CC4)n3)C2)n1` (stereo not drawn) stands 12.66%.

Take `O=C(c1ccc2c(c1)OCO2)N1CCCC(Nc2ccc(F)cc2)C1` (stereo not drawn): the INHIBITION was 47.67%.

`COc1ccc(C(=O)N2CCN(c3cc(CCN)nc(C)n3)CC2)cc1`: the INHIBITION was -10.41%.
